# According to the supplement of paper PMC5662767:
# Counter-ions that a name gives are not always drawn.
# System: Drosophila S2 cl14 SmoIP sensor cells
# Experiment: normalized SmoIP GFP fluorescence (untreated unstimulated = 0%, untreated Hh-stimulated = 100%); higher = more Smo activation sensor fluorescence
# Conditions: compound concentration: 2 uM, 24 h
# [1] = stimulation: Hh conditioned medium (+Hh)
# [2] = stimulation: mock conditioned medium (-Hh)
# 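Further: flow cytometry read-out as median GFP intensity of gated cells, compounds added 30 min before Hh-conditioned or mock medium, mock-treated cells serving as unstimulated baseline.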
structure (smiles),measurement,setting,value
O=C(O)Cc1ccccc1Nc1c(Cl)cccc1Cl [Diclofenac-sodium],normalized SmoIP GFP fluorescence,[1],110%
same,normalized SmoIP GFP fluorescence,[2],4.03%
C[C@]1(c2nc3c(C(N)=O)cccc3[nH]2)CCCN1,normalized SmoIP GFP fluorescence,[1],117%
same,normalized SmoIP GFP fluorescence,[2],-2.96%
CCCc1nn(C)c2c(=O)[nH]c(-c3cc(S(=O)(=O)N4CCN(C)CC4)ccc3OCC)nc12 [Sildenafil-citrate],normalized SmoIP GFP fluorescence,[1],76.3%
same,normalized SmoIP GFP fluorescence,[2],-1.88%
CC(C)n1nc(-c2ccc3oc(N)nc3c2)c2c(N)ncnc21,normalized SmoIP GFP fluorescence,[1],73.9%
same,normalized SmoIP GFP fluorescence,[2],-0.889%
CN1CC2c3ccccc3Oc3ccc(Cl)cc3C2C1 (configuration not stated) [Asenapine],normalized SmoIP GFP fluorescence,[1],115%
same,normalized SmoIP GFP fluorescence,[2],4.58%
CCOc1cc(N)c(Cl)cc1C(=O)NCC1CN(Cc2ccc(F)cc2)CCO1 (configuration not stated) [Mosapride-citrate],normalized SmoIP GFP fluorescence,[1],103%
same,normalized SmoIP GFP fluorescence,[2],-4.68%
CC(=O)OCC[N+](C)(C)C [Acetylcholine-chloride],normalized SmoIP GFP fluorescence,[1],104%
same,normalized SmoIP GFP fluorescence,[2],-16.8%
O=C1NC(=O)/C(=C/c2ccc3nccc(-c4ccncc4)c3c2)S1,normalized SmoIP GFP fluorescence,[1],175%
same,normalized SmoIP GFP fluorescence,[2],2.43%
COc1c(C)c(C(=O)c2ccc(N)c(C(=O)O)c2)n2ccccc12,normalized SmoIP GFP fluorescence,[1],113%
same,normalized SmoIP GFP fluorescence,[2],-1.34%
O=C1NCCc2[nH]c(-c3ccncc3)cc21,normalized SmoIP GFP fluorescence,[1],164%
same,normalized SmoIP GFP fluorescence,[2],-0.477%
O=C(NCCS(=O)(=O)c1ccc(C(F)(F)F)cn1)c1ccc(Cl)cc1,normalized SmoIP GFP fluorescence,[1],120%
same,normalized SmoIP GFP fluorescence,[2],-14.9%
COc1cc(Br)c(Nc2nc(-c3c(C)nc4ncccn34)cs2)c(Br)c1,normalized SmoIP GFP fluorescence,[1],110%
same,normalized SmoIP GFP fluorescence,[2],5.12%
CC1(C)CCC(CN2CCN(c3ccc(C(=O)NS(=O)(=O)c4ccc(NCC5CCOCC5)c([N+](=O)[O-])c4)c(Oc4cnc5[nH]ccc5c4)c3)CC2)=C(c2ccc(Cl)cc2)C1,normalized SmoIP GFP fluorescence,[1],104%
same,normalized SmoIP GFP fluorescence,[2],-2.82%
Cc1nnc(C(C)C)n1C1C[C@H]2CC[C@@H](C1)N2CC[C@H](NC(=O)C1CCC(F)(F)CC1)c1ccccc1 (stereo in doubt) [Maraviroc],normalized SmoIP GFP fluorescence,[1],122%
same,normalized SmoIP GFP fluorescence,[2],-13.4%
O=c1cc(-c2ccccc2)oc2cc(O)c(O)c(O)c12 [Baicalein],normalized SmoIP GFP fluorescence,[1],108%
same,normalized SmoIP GFP fluorescence,[2],1.24%
CCN(CC)CC#CCOC(=O)C(O)(c1ccccc1)C1CCCCC1 (configuration not stated) [oxybutynin-chloride],normalized SmoIP GFP fluorescence,[1],108%
same,normalized SmoIP GFP fluorescence,[2],-1.12%
Cc1ccccc1C(OCCN(C)C)c1ccccc1 (configuration not stated) [orphenadrine-citrate-norflex],normalized SmoIP GFP fluorescence,[1],142%
same,normalized SmoIP GFP fluorescence,[2],-11.7%
C=CC(=O)Nc1cccc(Nc2nc(Nc3ccc(OCCOC)cc3)ncc2F)c1,normalized SmoIP GFP fluorescence,[1],116%
same,normalized SmoIP GFP fluorescence,[2],-2.31%
C[C@H](N[C@@H](CCc1ccccc1)C(=O)O)C(=O)N1CCC[C@H]1C(=O)O [Enalaprilat],normalized SmoIP GFP fluorescence,[1],117%
same,normalized SmoIP GFP fluorescence,[2],-0.265%
c1ccc2c(CC3=NCCN3)cccc2c1 [Naphazoline-hydrochloride-Naphcon],normalized SmoIP GFP fluorescence,[1],118%
same,normalized SmoIP GFP fluorescence,[2],-11.6%
C#Cc1cccc(Nc2ncnc3cc(OC)c(OCCCCCCC(=O)NO)cc23)c1,normalized SmoIP GFP fluorescence,[1],128%
same,normalized SmoIP GFP fluorescence,[2],29.7%
COc1cc2c(cc1OC)CC(=O)N(CCCN(C)C[C@@H]1Cc3cc(OC)c(OC)cc31)CC2 [ivabradine-hcl-procoralan],normalized SmoIP GFP fluorescence,[1],111%
same,normalized SmoIP GFP fluorescence,[2],-11.2%
CCc1cccc(CC)c1NC(=O)N1Cc2[nH]nc(NC(=O)c3ccc(N4CCN(C)CC4)cc3)c2C1,normalized SmoIP GFP fluorescence,[1],121%
same,normalized SmoIP GFP fluorescence,[2],3.18%
COc1ccc(NS(=O)(=O)c2sc3ccc(Cl)cc3c2C)cc1N1CCNCC1,normalized SmoIP GFP fluorescence,[1],108%
same,normalized SmoIP GFP fluorescence,[2],2.86%
CN(C)CCC(c1ccc(Br)cc1)c1ccccn1 (configuration not stated) [brompheniramine],normalized SmoIP GFP fluorescence,[1],138%
same,normalized SmoIP GFP fluorescence,[2],-5.17%
Cc1cc(C)c(CNC(=O)c2cc(-c3ccc(CN4CCOCC4)cc3)cc3c2cnn3C2CCCC2)c(=O)[nH]1,normalized SmoIP GFP fluorescence,[1],104%
same,normalized SmoIP GFP fluorescence,[2],-0.264%
COc1cc([C@@H]2c3cc4c(cc3[C@@H](O[C@@H]3O[C@@H]5CO[C@@H](C)O[C@H]5[C@H](O)[C@H]3O)[C@H]3COC(=O)[C@H]23)OCO4)cc(OC)c1OP(=O)(O)O [Etopophos],normalized SmoIP GFP fluorescence,[1],178%
same,normalized SmoIP GFP fluorescence,[2],28.7%
CN1CCC(NC(=O)c2cc(-c3c(O)cc(O)cc3Oc3ccc([N+](=O)[O-])cc3)on2)CC1,normalized SmoIP GFP fluorescence,[1],129%
same,normalized SmoIP GFP fluorescence,[2],4.56%
COc1ccccc1N1CCN(CCN2C(=O)CC3(CCCC3)CC2=O)CC1,normalized SmoIP GFP fluorescence,[1],102%
same,normalized SmoIP GFP fluorescence,[2],-17.9%
CN(C)C(=O)c1cc2cnc(Nc3ccc(N4CCNCC4)cn3)nc2n1C1CCCC1,normalized SmoIP GFP fluorescence,[1],98.3%
same,normalized SmoIP GFP fluorescence,[2],-0.265%
CN(C)CC[C@H](CSc1ccccc1)Nc1ccc(S(=O)(=O)NC(=O)c2ccc(N3CCN(Cc4ccccc4-c4ccc(Cl)cc4)CC3)cc2)cc1[N+](=O)[O-],normalized SmoIP GFP fluorescence,[1],109%
same,normalized SmoIP GFP fluorescence,[2],2.97%
CCC[C@H](NC(=O)/C(C#N)=C/c1cccc(Br)n1)c1ccccc1,normalized SmoIP GFP fluorescence,[1],114%
same,normalized SmoIP GFP fluorescence,[2],15.7%
Nc1nc(N)c2nc(-c3cccc(O)c3)c(-c3cccc(O)c3)nc2n1,normalized SmoIP GFP fluorescence,[1],110%
same,normalized SmoIP GFP fluorescence,[2],-5.01%
"Clc1ccc(Nc2nnc(Cc3ccncc3)c3ccccc23)cc1 [Vatalanib,Dihydrochloride-Salt]",normalized SmoIP GFP fluorescence,[1],125%
same,normalized SmoIP GFP fluorescence,[2],-9.22%
N#CC1(c2ccc(NC(=O)c3cccnc3NCc3ccncc3)cc2)CCCC1 [Apatinib-YN968D1],normalized SmoIP GFP fluorescence,[1],96.7%
same,normalized SmoIP GFP fluorescence,[2],-1.34%
Cc1cc(-c2ccc(CC(=O)Nc3ccc(-c4cccnc4)cc3)cc2)ccn1,normalized SmoIP GFP fluorescence,[1],247%
same,normalized SmoIP GFP fluorescence,[2],10.6%
